Assay [1] is described as follows: AP1 Signaling Pathway (AID 357).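 Note: ME-180 reporter cells stimulated with EGF at its EC50 level; % is set by controls: 0 for no effect and ±100 for the full control effect.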 As to conditions: ME-180 AP-1-bla reporter, EGF-induced, beta-lactamase ratio, 5 h; at 7.69 µM (top of the series) unless noted. In outline:
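Cells are seeded overnight, exposed to compound titrations and an EC50 level of EGF for 5 hours at 37 °C, then loaded with CCF4 dye for 2.5 hours. Beta-lactamase activity under the AP-1 element is read as a blue/green ratio.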

Assay [2] deals with Cytochrome P450 1A2 (Homo sapiens) (UniProt P05177). As to the kind of experiment: p450-cyp1a2 (AID 410; calls by dose curve; note: potency is the fitted concentration of half-maximal effect;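 for activity change, negative = inhibition: -100% = full effect of reference inhibitor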). As to conditions: recombinant CYP1A2, luciferin-ME demethylation, luminescence; series mostly up to 57 µM. The procedure, abridged:
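Luminescent demethylation readout: Luciferin-ME (100uM, equal to Km) turned over by 20nM CYP1A2 for 60 min at room temperature after NADPH regeneration addition, following 10 min compound preincubation. Normalization used 57 uM furafylline as full inhibition.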

Assay [3] in a line: NFAT Signaling Pathway (AID 444).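 Note: carbachol stimulus at about its EC50 of 1 µM final; % is set by controls: 0 for no effect and ±100 for the full control effect.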 As to conditions: Jurkat NFAT-bla M1, carbachol, beta-lactamase ratio, 5 h; at 7.69 µM (top of the series) unless noted. In outline: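 Read-out: CCF4 FRET ratio (460 nm/530 nm) after 1 h RT dye loading, used for %activity and AC50 from titration series. Cells: Jurkat NFAT-β-lactamase/M1 line, treated with compound plus 1 uM carbachol for 5 h, 37 °C.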

The nature of assay [4]: Stat Signaling Pathway (AID 446).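 Note: ME-180 cervical cancer cells given 40 pM IL-6 alongside compound; SIE-controlled beta-lactamase reporter measured as 460/530 nm FRET emission ratio; % is set by controls: 0 for no effect and ±100 for the full control effect.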 As to conditions: ME-180 SIE beta-lactamase reporter, IL-6 stimulated, 5 h; at 7.69 µM (top of the series) unless noted. The procedure, abridged:
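Compound effects on IL-6-induced STAT reporter activity were measured in ME-180 cells. After overnight culture, cells were co-treated with 40 pM IL-6 for 5 hrs before beta-lactamase substrate loading at room temperature.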

Assay [5] deals with Glucocorticoid receptor (Homo sapiens) (UniProt P04150). Kind of assay: GR-GFP Redistribution (AID 450;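 active = compounds whose dose series gives a full or clear partial fitted curve of increased nuclear translocation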; note: potency is the fitted concentration of half-maximal effect). As to conditions: U2OS GR-GFP nuclear translocation, laser cytometry, 2 h.
Chain of Glucocorticoid receptor (Homo sapiens) (P04150 whole entry, looked up, the tested form may be a part): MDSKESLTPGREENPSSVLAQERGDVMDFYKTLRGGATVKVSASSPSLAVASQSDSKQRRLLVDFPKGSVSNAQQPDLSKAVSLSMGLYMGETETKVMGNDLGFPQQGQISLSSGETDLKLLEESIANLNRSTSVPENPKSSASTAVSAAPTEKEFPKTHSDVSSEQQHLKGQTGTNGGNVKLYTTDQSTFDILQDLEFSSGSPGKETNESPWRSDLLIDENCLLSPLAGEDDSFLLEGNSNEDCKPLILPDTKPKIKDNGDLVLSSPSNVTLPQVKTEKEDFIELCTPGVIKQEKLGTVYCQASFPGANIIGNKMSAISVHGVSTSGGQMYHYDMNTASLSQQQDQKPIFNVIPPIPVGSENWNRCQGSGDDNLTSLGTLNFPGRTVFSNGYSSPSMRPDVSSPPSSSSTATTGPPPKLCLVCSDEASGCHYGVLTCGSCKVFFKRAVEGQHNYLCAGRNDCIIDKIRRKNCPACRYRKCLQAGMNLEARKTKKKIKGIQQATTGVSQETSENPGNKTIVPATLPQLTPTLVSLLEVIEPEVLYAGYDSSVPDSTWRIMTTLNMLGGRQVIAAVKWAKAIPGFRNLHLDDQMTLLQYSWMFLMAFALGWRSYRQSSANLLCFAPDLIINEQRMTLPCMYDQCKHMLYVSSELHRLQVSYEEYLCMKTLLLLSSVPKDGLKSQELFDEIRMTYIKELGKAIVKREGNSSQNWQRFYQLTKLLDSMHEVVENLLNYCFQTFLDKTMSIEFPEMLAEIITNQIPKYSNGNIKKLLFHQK
The target is the same in assay [6]. Kind of assay: GR-EFC Redistribution (AID 451; calls by dose curve; note: potency is the fitted concentration of half-maximal effect). As to conditions: CHO-K1 GR-EFC translocation, beta-gal luminescence, 2 h. In outline: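 Translocation of GR-ED fusion to nuclear EA restores b-gal, read by luminescence after 1 h room-temperature detection. Engineered CHO-K1 biosensor cells, 1,000/well, exposed 2 h at 37 C to titrations up to 46 uM final.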
Assay [7] addresses Mitogen-activated protein kinase 10 (Mus musculus) (UniProt Q61831). Kind of assay: JNK3 AlphaScreen Assay (AID 530).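 Note: kinase came from lysate of stimulated human HepG2 cells; signal reports phosphorylation of biotinylated GST-cJun 1-79 at Ser73 with 10 µM ATP; % is set by controls: 0 for no effect and ±100 for the full control effect.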 As to conditions: JNK3 lysate, c-Jun phosphorylation; series mostly up to 57.1 µM. In outline: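 qHTS titrations with 15 min compound pre-incubation before adding ATP (10 uM final). Read-out: AlphaScreen of Ser73-phosphorylated biotin-GST-cJun using HepG2 lysate JNK3 activated by IL-1β and TNFα.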

Assay [8] concerns the target 3',5'-cyclic-AMP phosphodiesterase 4B (Homo sapiens) (UniProt Q07343). Kind of assay: qHTS Assay for Inhibitors of PDE-IV (AID 607; active = well fitted activation curve with a large enough effect in the main read-out, with a control signal flat, not every such curve was filed as active; note: % of control where 0% means no effect). As to conditions: HEK293 ACTOne CNG channel cells, membrane potential fluorescence; series mostly up to 22.9 µM. The procedure, abridged:
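ACTOne HEK293 cells carry a modified cAMP-gated CNG channel and express endogenous PDE4; plated 1000 cells/well, compounds up to 22.9 uM final. Membrane-potential dye fluorescence (ex 535/em 590) was read; parental cells received 10 uM forskolin + 100 uM RO 20-1724.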

Assay [9] addresses Cytochrome P450 3A4 (Homo sapiens) (UniProt P08684). As to the kind of experiment: qHTS Assay for Inhibitors and Substrates of Cytochrome P450 3A4 (AID 884; active = well fitted curve in the direction sought with a large enough effect; an effect the other way counts as inactive or inconclusive; note: potency is the fitted concentration of half-maximal effect; nearly all actives have a fitted effect of over 50% in size). As to conditions: recombinant CYP3A4, Luciferin-PPXE luminescence; series mostly up to 57.1 µM. In outline: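 Luminescent readout of luciferin produced by CYP3A4 (20 nM) dealkylation of Luciferin-PPXE, 25 uM (its KM). NADPH-driven reaction ran 60 min at RT after 10 min compound preincubation; data scaled to 57 uM ketoconazole as 100% inhibition.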
(In general: Quantitative high-throughput screening tests each substance at several concentrations.)

The target is the same in assay [10]. Kind of assay: qHTS Assay for Activators of Cytochrome P450 3A4 (AID 885; active = well fitted curve in the direction sought with a large enough effect; an effect the other way counts as inactive or inconclusive; note: nearly all actives have a fitted effect of over 65% in size). As to conditions: recombinant CYP3A4, Luciferin-PPXE luminescence, 60 min; series mostly up to 57.1 µM. The procedure, abridged:
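CYP3A4 activity: Luciferin-PPXE O-dealkylation, 25uM substrate, 200mM KPO4, RT throughout. Read-out is luciferase luminescence; higher values reflect activation.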

Assay [11] is described as follows: Confirmation and Secondary Assay for Modulators of Hemoglobin Beta Chain Splicing at IVS2 654 locus (AID 910; active = well fitted curve in the direction sought with a large enough effect; an effect the other way counts as inactive or inconclusive;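 note: HeLa cells stably carrying EGFP split by mutant beta-globin IVS2-654 intron; per-well total GFP intensity by laser scanning cytometry after 2-day treatment; % of control where 0% means no effect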). As to conditions: HeLa EGFP-654 splicing reporter, GFP fluorescence, 48 h; series mostly up to 38.3 µM. In outline: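 Readout: per-well total peak green fluorescence (488 nm ex, 500–520 nm em) from objects 5–250 µm, reflecting correct splicing of an EGFP-654 reporter. Compounds were applied for 2 days at 37 °C to overnight-plated HeLa EGFP-654 cells; controls were DMSO and 500 nM IVS2-654 PNA.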

Assay [12] in a line: Confirmation and Secondary Assay for Modulators of Hemoglobin Beta Chain Splicing at IVS2 705 locus (AID 930; active = well fitted curve in the direction sought with a large enough effect; an effect the other way counts as inactive or inconclusive;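 note: HeLa cells stably expressing the EGFP-705 splicing reporter; % of control where 0% means no effect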). As to conditions: HeLa EGFP-705 splicing reporter, GFP fluorescence, 48 h; series mostly up to 38.3 µM. In outline:
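Restored EGFP fluorescence after 2-day compound exposure reports splicing correction in IVS2-705 EGFP reporter HeLa cells; positive control was 500 nM splice-blocking PNA oligo. Signal measured as well total peak GFP intensity (488 nm excitation).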

Assay [13] can be described thus: Primary qHTS for small molecule stabilizers of the endoplasmic reticulum resident proteome: Secreted ER Calcium Modulated Protein (SERCaMP) assay (AID 1508630; active = well fitted curve in the direction sought with a large enough effect; an effect the other way counts as inactive or inconclusive; note: % is set by controls: 0 for no effect and ±100 for the full control effect). As to conditions: SH-SY5Y GLuc-SERCaMP (Gaussia luciferase released on ER calcium loss) secretion, thapsigargin, luminescence; series mostly up to 38.4 µM. In outline: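 The SH-SY5Y reporter protocol was run at 3 concentrations up to 38.3 uM (primary) or 11 concentrations (follow-up): 16 h compound, 100 nM thapsigargin for 4 h, then extracellular luciferase luminescence.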

For assay [14], the target named is Lysosomal acid glucosylceramidase (Homo sapiens) (UniProt P04062). Kind of assay: Glucocerebrosidase-p2 (AID 348; in the data active = potency below about 10 µM; note: potency is the fitted concentration of half-maximal effect). As to conditions: purified GBA, blue fluorogenic substrate, 40 min. In outline:
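Normal human glucocerebrosidase (0.2 nM) with blue fluorogenic substrate (80 uM final) in citrate/phosphate pH 5.9 with 10mM sodium taurocholate, 0.01% tween-20; 40 min RT, NaOH/glycine stop; fluorescence Ex 365/Em 440; AC50 from a titration from 0.6 nM upwards.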

A short description of assay [15]: qHTS Assay for Identification of Small Molecule Agonists for Hypoxia Response Element Signaling Pathway (AID 914; active = well fitted activation curve with a large enough effect in the signal ratio, with a control signal flat, not every such curve was filed as active; the % refers to the signal ratio; note: potency is the fitted concentration of half-maximal effect). As to conditions: ME-180 (cervical carcinoma) HRE-bla reporter, beta-lactamase ratio, CoCl2, 17 h; activation: stronger effect = higher value. In outline: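 AC50 values come from titration-series %Activity, taken as the 460/530nm ratio of CCF4 fluorescence (excitation 405nm). CellSensor HRE-bla ME-180 cells were treated 17 hours at 37 C with compound plus an EC50 level of CoCl2.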

For assay [16], the target named is Cytochrome P450 2C9 (Homo sapiens) (UniProt P11712). As to the kind of experiment: qHTS Assay for Inhibitors and Substrates of Cytochrome P450 2C9 (AID 883; active = well fitted curve in the direction sought with a large enough effect; an effect the other way counts as inactive or inconclusive; note: potency is the fitted concentration of half-maximal effect; nearly all actives have a fitted effect of over 60% in size). As to conditions: recombinant CYP2C9, luciferin-H luminescence, 60 min; series mostly up to 57.1 µM. In outline: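 Luminescent read-out of deoxyluciferin hydroxylation, normalized to 57uM sulphaphenazole (AC100). Reaction: 10nM enzyme, 100uM Luciferin-H (equal to KM), 25mM KPO4, 10 min compound preincubation, then 60 min with NADPH regeneration, both at 37C.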
Chain of Cytochrome P450 2C9 (Homo sapiens) (P11712 whole entry, looked up): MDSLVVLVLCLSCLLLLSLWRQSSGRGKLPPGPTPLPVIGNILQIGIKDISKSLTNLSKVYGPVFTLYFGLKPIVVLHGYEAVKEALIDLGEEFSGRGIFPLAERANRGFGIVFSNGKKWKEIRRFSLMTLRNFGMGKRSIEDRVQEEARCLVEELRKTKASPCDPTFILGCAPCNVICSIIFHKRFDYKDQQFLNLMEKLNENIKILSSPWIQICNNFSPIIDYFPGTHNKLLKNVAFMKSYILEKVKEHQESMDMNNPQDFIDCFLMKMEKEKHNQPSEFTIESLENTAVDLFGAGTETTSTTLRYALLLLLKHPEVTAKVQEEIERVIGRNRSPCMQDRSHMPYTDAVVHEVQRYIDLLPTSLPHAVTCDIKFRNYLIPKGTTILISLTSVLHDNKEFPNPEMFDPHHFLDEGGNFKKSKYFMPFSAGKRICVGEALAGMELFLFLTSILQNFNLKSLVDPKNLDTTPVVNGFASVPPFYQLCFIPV

Unmarked numbers belong to inactive results. Records with an inconclusive call do not appear. Active and inactive are the calls of the source. Unless noted, calls come from the whole dose curve; as a rule, active = well fitted curve in either direction with a large enough effect (not every such curve was filed as active); inconclusive = small, poorly fitted or top-dose-only effect, or another doubt; inactive = flat fitted curve, though single readings scatter.

Chain of Cytochrome P450 1A2 (Homo sapiens) (P05177 whole entry, looked up): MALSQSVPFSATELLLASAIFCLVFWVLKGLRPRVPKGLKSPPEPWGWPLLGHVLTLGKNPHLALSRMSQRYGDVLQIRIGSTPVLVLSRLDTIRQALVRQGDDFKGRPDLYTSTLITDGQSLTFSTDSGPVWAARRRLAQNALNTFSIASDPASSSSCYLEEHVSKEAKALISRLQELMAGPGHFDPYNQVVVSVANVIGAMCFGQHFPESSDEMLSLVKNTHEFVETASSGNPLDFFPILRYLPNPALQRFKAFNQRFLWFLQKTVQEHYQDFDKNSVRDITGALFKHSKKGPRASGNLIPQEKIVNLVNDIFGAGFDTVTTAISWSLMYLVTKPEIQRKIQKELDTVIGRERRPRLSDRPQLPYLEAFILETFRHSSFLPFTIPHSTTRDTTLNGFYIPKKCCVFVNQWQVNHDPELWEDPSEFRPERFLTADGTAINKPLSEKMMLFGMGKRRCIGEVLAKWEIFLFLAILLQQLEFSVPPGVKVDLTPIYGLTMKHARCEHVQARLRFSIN
Chain of Lysosomal acid glucosylceramidase (Homo sapiens) (P04062 whole entry, looked up): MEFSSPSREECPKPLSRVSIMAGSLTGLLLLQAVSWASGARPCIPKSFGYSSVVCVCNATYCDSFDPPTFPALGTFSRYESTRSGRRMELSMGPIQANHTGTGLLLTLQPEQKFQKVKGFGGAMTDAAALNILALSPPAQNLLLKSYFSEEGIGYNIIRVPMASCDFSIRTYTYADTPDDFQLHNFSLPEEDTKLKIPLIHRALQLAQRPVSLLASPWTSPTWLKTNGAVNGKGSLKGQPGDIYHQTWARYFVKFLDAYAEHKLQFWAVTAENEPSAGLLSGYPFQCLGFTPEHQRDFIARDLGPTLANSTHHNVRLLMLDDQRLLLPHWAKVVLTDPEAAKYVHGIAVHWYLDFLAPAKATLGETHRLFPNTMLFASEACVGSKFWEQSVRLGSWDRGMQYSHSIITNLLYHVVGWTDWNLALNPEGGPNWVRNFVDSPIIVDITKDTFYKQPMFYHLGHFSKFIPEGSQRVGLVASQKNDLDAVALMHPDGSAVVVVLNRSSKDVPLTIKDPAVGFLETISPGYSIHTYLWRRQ
Chain of 3',5'-cyclic-AMP phosphodiesterase 4B (Homo sapiens) (Q07343 whole entry, looked up): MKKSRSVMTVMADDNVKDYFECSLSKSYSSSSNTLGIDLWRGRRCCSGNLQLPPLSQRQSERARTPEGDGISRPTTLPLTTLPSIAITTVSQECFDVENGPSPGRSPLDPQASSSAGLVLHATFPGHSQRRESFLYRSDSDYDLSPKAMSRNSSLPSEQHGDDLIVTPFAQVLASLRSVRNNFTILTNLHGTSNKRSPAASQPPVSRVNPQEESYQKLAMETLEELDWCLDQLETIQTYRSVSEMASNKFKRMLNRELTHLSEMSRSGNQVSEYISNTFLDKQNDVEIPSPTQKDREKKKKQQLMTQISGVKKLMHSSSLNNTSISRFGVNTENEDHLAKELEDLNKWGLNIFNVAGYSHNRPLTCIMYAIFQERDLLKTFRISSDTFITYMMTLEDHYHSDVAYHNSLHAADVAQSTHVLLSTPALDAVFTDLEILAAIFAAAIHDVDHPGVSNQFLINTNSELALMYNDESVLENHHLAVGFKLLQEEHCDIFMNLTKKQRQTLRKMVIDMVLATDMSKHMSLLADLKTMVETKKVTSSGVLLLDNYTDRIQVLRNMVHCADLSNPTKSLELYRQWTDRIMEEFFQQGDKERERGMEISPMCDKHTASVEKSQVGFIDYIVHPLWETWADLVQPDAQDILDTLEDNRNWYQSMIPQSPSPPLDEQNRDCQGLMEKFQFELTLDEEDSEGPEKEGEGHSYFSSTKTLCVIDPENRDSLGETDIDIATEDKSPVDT
Chain of Cytochrome P450 3A4 (Homo sapiens) (P08684 whole entry, looked up): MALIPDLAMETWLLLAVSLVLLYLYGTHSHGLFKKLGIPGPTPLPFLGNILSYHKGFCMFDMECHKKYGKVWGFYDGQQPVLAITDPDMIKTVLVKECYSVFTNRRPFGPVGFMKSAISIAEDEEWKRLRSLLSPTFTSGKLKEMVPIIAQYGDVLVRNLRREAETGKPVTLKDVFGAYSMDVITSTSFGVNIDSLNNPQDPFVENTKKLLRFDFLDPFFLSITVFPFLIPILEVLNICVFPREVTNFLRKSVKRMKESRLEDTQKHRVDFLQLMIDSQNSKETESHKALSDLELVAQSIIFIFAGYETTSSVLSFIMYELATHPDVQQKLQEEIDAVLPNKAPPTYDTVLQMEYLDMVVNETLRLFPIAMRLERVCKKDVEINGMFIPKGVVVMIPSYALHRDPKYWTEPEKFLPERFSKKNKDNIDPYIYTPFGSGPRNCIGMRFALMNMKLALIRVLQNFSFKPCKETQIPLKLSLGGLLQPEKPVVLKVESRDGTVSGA

On to `COc1ccccc1CNc1nc(-c2ccc(N(C)C)cc2)nc2ccccc12`, for which the figures for the activity change, negative = inhibition in assay [1] and in assay [3] were 1.38% and -29.6%, respectively. The Potency in assay [2] was 2.51 µM (active); in assay [5] it was > 46 µM; in [6] it was > 46 µM; in assay [9] it was 3.16 µM (active). For the same compound, the activity, negative = inhibition in [4] is 20.3%. The Potency result in assay [7], in [8], in assay [10] and in assay [11] was “inactive” each time. For the same compound, the compound was classed as inactive in [12] and in [13].

On to `O=C(c1cnccn1)N1CCC2(CCCN(c3ccccn3)C2)CC1`, for which, in [1], the activity change, negative = inhibition was -13%. Moreover, the Potency result in [2], in assay [7], in assay [8] and in assay [10] was “inactive” each time. Also, the activity, negative = inhibition in [4] was 1.23%. Besides, the Potency in [6] is > 46 µM. Further, the result in assay [13] was inactive.

In the case of `COc1ccc(Oc2ncc3nc(-c4ccccc4)c(=O)n(Cc4cccs4)c3n2)cc1`, the activity change, negative = inhibition in assay [1] is -8.46%; in assay [3], -1.01%. The activity, negative = inhibition in [4] was -3.78%. Besides, the Potency in assay [5] is > 9.22 µM; in assay [6], > 46 µM. Further, the Potency entry in assay [7] and in assay [8] was “inactive” each time. In addition, the outcome in assay [13] was inactive.

Turning to `O=C(Nc1cccc(F)c1)N1CCCC2(CCN(C(=O)c3cccc(F)c3)CC2)C1`, the Potency in assay [14] was > 11.4 µM; in assay [6], > 46 µM. Besides, the activity, negative = inhibition in assay [4] was -9.43%. Also, the Potency entry in assay [7] is “inactive”. Further, the result in [13] was inactive.

On to `COc1cccc(Cn2c(=O)c(C)nc3cnc(OCc4ccccc4)nc32)c1`, for which the results for the Potency in assay [14], in assay [5] and in assay [6] were > 11.4 µM, > 9.22 µM and > 46 µM, respectively. Besides, the activity change, negative = inhibition in assay [3] was -16.9%. Also, the activity, negative = inhibition in [4] is -3.44%. The Potency result in [7] was “inactive”. Also, the result in [13] was inactive.

On to `CN(C)c1ncc2nc(-c3ccccc3)c(=O)n(C3CC3)c2n1`, for which the Potency in [14] was > 11.4 µM; in assay [2] it was 2.51 µM (active); in [5], > 9.22 µM; in assay [6], > 46 µM; in assay [15], 3.16 µM (active). Besides, the outcome in assay [13] was inactive.

With `O=C(c1cccc(F)c1)N1CCC2(CCCN(Cc3cc(C(F)(F)F)cc(C(F)(F)F)c3)C2)CC1`, the Potency in [14] was > 11.4 µM; in assay [6], > 46 µM. The Potency result in [2], in assay [7], in assay [8] and in assay [10] was “inactive” each time. Moreover, the activity, negative = inhibition in assay [4] was 3.76%. Moreover, the result in assay [13] was inactive.

Turning to `CCNc1ncc2nc(-c3ccc(Cl)cc3)c(=O)n(-c3ccccc3)c2n1`, the Potency in [14] is > 11.4 µM; in [2] it was 1 µM (active); in [5], > 9.22 µM; in assay [6], > 46 µM. Besides, the Potency entry in [7] is “inactive”. In addition, the outcome in [13] was inactive.

`COc1cccc(Cn2c(=O)c(CCc3ccccc3)nc3cnc(OC)nc32)c1`: the activity change, negative = inhibition in [1] was -4.92%; in assay [3] it was -14.6%. For the same compound, the Potency in [2] was 12.6 µM (active); in assay [5], > 9.22 µM; in assay [6], > 46 µM; in assay [16], 6.31 µM (active); in assay [9] it was 2.51 µM (active). In addition, the activity, negative = inhibition in [4] was 1.12%. Besides, the Potency entry in assay [10] is “inactive”. Further, the outcome in [13] was inactive.

Values taken from PubChem BioAssay (NCATS).
